# From PubChem
# APOBEC3G inh – APOBEC3G (human) deaminase inhibition; 330,000 compounds, 0.28% hits; inhibition, % at 20 µM; recombinant A3G, ssDNA deamination FAM/TAMRA fluorescence; Q9HC16; AID 493012;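 active = inhibition of at least 40% at 20 µM, with no more than 30% in the related APOBEC3A deaminase screen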
# Target sequence (Q9HC16 whole entry, looked up): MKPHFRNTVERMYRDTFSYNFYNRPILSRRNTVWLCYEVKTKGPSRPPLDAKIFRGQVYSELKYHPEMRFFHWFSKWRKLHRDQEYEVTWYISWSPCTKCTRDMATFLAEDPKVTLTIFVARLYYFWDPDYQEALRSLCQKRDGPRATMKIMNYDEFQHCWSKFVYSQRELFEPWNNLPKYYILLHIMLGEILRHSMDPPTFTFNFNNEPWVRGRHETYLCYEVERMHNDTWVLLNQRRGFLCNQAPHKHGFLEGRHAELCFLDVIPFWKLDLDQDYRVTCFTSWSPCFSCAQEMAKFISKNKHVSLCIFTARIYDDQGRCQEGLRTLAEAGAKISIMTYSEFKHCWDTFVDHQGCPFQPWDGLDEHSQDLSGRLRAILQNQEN
# PHOSPHO1 block – blocks human PHOSPHO1 phosphatase activity | Q8TCT1 | inhibition, % at 13.3 µM | 290,000 compounds, 1.1% hits | recombinant PHOSPHO1, absorbance phosphatase assay; in the data active = inhibition above about 60%
# aDG glyco act – alpha-DG glycosylation activation; Pro5-aDG cells, alpha-DG glycosylation AlphaScreen (IIH6); 0% Pro5, 100% B10-LARGE cell signal; activation, % at 10 µM; 360,000 compounds, 0.22% hits; AID 624168;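 active = activation of at least 8% versus controls, or a plate z-score of at least 8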;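 also: Pro5 are CHO cells carrying HIG-tagged alpha-DG that lacks glycosylation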
# A3A deaminase – human APOBEC3A DNA deaminase inhibition. P31941. recombinant A3A, FAM/TAMRA ssDNA deamination fluorescence. inhibition, % at 20 µM. 330,000 compounds, 0.41% hits;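 active = at least 40% inhibition at 20 µM here, with at most 30% in a related deaminase screen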
# Target sequence (P31941 whole entry, looked up): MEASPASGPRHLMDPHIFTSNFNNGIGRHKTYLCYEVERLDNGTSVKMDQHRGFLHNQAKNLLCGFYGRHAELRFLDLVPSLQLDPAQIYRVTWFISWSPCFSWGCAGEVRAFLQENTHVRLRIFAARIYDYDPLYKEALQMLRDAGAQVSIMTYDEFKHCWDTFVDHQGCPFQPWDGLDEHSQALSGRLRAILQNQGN
# ALR inh – blocks human ALR sulfhydryl oxidase activity. 290,000 compounds, 3.8% hits. purified ALR, DTT oxidation, H2O2 HRP-luminol luminescence. P55789. inhibition, % (test concentration not listed);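 active = mean replicate inhibition above about 79%, with every replicate also reaching it, limit read from the data; inconclusive = only one of the two criteria met; inactive = mean below limit and not every replicate reaching it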
# rCAG RNA binder – molecules binding r(CAG) RNA repeats; r(CAG) RNA repeat, TO-PRO-1 dye displacement fluorescence; inhibition, % at 3 µM; 370,000 compounds, 1.3% hits; AID 651821;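 active = inhibition above the plate cutoff, the mean of all test compounds on that plate plus 3 SD, cut at about 35% in these data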;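 also: higher means more dye released from RNA so lower well fluorescence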
# A number is an active result; – = inactive; ? = inconclusive; · = not tested or not shown. Hits are enriched below; roughly 5.4% of the tested compounds scored in any of these assays.
SMILES,APOBEC3G inh,PHOSPHO1 block,aDG glyco act,A3A deaminase,ALR inh,rCAG RNA binder
CC1(c2ccc(O)cc2)NC(=O)N(c2ccccc2)N1 (configuration not stated),–,–,–,–,98,–
Cc1cc(Cl)ccc1OCC(=O)NCCOC(=O)Nc1sc(=S)n(C)c1C,–,–,–,–,–,–
O=c1c2ccc(Cl)cc2[nH]c(=S)n1CCCN1CCOCC1,–,–,–,–,95,–
O=C1COc2ccc(S(=O)(=O)CCC(=O)N3CCN(c4ccccc4)CC3)cc2N1,–,–,–,–,98,–
Cc1cccc2sc(NC(=O)c3ccc(Cl)s3)nc12,–,–,–,–,97,–
COc1ccc(C2c3[nH]c4ccccc4c3C[C@H]3C(=O)N(c4ccccc4C(=O)N4CCC[C@@H]4C(=O)O)C(=O)N23)cc1 (some centres not stated),–,·,–,–,·,–
CCn1c2ccccc2c2cc(/C(C)=N/O)ccc21,–,–,–,–,98,–
O=C(O)c1ccc([N+](=O)[O-])c(CS(=O)(=O)c2ccccc2)c1,–,–,–,–,–,–
Cc1nc2ccccn2c1C(=O)/C=C/c1cccc([N+](=O)[O-])c1,–,–,–,–,–,–
O=C(NC1CCCCN(Cc2ccc(Cl)cc2)C1=O)c1ccc(F)c(F)c1 (configuration not stated),·,·,·,·,·,–
Cc1oc2cc(O)cc(C)c2c(=O)c1-c1cnn(-c2ccccc2)c1,–,–,–,–,·,–
O=[N+]([O-])c1cccc(-c2ccc(/C=N/n3c(-c4ccccc4)n[nH]c3=S)o2)c1,·,–,–,·,–,–
COc1ccc(S(=O)(=O)n2nc(OC(C)=O)cc2N)cc1,–,–,–,–,98,–
CCn1c(C)nc2cc(S(N)(=O)=O)ccc21,–,–,–,–,–,–
CC(C(=O)Nc1ccc(N(C)C)cc1)N1C(=O)c2ccccc2S1(=O)=O (configuration not stated),–,·,–,–,98.8,–
CN(C)CCCN1c2ccc(O)cc2Sc2ccc(Cl)cc21,·,·,–,·,·,–
O=C1/C(=C\c2ccco2)SC(=S)N1Cc1ccccc1,–,–,–,–,–,–
Cc1ccc(S(=O)(=O)N(C)c2ccc(OCC(=O)Nc3nc4c(ccc5ccccc54)s3)cc2)cc1,–,–,–,–,84,–
CCCn1c(NCc2ccc3c(c2)OCO3)nc2ccccc21,–,–,–,–,96,–
COc1cc(C(=O)O)ccc1O,–,–,–,–,–,–
CCCn1cnc2c(N)c(C)c(C)cc21,–,73,–,–,83,–
O=C(NCc1ccccc1)[C@H]1CCCN1C(=O)[C@H]1CCCN1C(=O)c1ccc(F)cc1,·,·,·,·,·,–
COc1ccccc1C(=O)Nc1ccc2nc(SCC(=O)N(C)C)sc2c1,–,–,–,–,100,–
Cn1cccc1CC(=O)NN=C/C=C\c1ccco1,·,·,·,·,·,–
COc1ccc2ccccc2c1-c1csc(N)n1,–,·,–,–,?,–
SMILES,APOBEC3G inh,PHOSPHO1 block,aDG glyco act,A3A deaminase,ALR inh,rCAG RNA binder
O=C(CSc1nnc(-c2cccnc2)n1-c1ccc(Cl)cc1)Nc1cccc2ccccc12,·,·,·,·,·,–
CCS(=O)(=O)c1ccc(C(=O)NC2CC2)c(Cl)c1Cl,–,60,–,–,–,–
CC1CC(C)CN(CCCNC(=O)Cc2c(C(=O)O)[nH]c3ccccc23)C1 (configuration not stated),–,–,–,–,–,–
Cc1ccc(-c2nc3cc(N)ccc3o2)c(C)c1,–,–,–,–,99,–
O=C1NCCCc2c1oc1cc(Br)c(O)c(Br)c21,–,–,–,–,98.8,–
COC(=O)c1ccc(S(=O)(=O)N2CCC(NC(=O)CCC3CCCC3)CC2)cc1,·,·,·,·,·,–
COC(=O)C(F)(F)Sc1c(C)[nH]c2ccccc12,–,–,–,–,99,–
CS(=O)(=O)c1nc([N+](=O)[O-])nn1CCCc1ccccc1,–,·,–,–,–,·
c1ccc(Cn2nnnc2C(c2cccnc2)N2CCN(c3ccccc3)CC2)cc1 (configuration not stated),–,–,–,–,98,–
COc1ccc([C@@H]2CC=C(C(=O)O)[C@H](c3ccccc3F)N2S(=O)(=O)c2ccc(C)cc2)cc1OC,–,·,–,–,–,–
Cc1cc(-c2cc(NC(=O)Cc3c[nH]c4ccccc34)ccc2Nc2cccnc2)ccc1F,·,·,·,·,·,–
CCN(CC)c1ccc(C=NNC(=O)c2cc(-c3ccc(C)c(C)c3)n[nH]2)c(O)c1,·,·,·,·,·,–
O=C(NCCN1C(=O)C2C3C=CC(C3)C2C1=O)c1cc(F)cc(F)c1 (configuration not stated),·,·,·,·,·,–
COc1cc(/C=N/N2CCCCC2)cc(OC)c1O,–,–,–,–,99,–
Cc1ccc2[nH]c3c(N4CCc5ccccc5C4)ncnc3c2c1,–,–,6.7,–,–,–
CCOC(=O)C1CSCCS(=O)(=O)N1Cc1ccc(Br)cc1 (configuration not stated),·,·,·,·,·,–
Cn1cccc1/C=N/N1CCN(c2ccccc2)CC1,–,–,–,–,94,–
O=C(NCCN1CCN(c2ccccc2)CC1)C1(S(=O)(=O)c2ccc(Cl)cc2)CC1,–,–,–,–,99,–
CCOC(=O)COc1ccc(S(=O)(=O)NCC2CCCO2)cc1 (configuration not stated),–,196.9,–,–,–,–
Cc1cccc(NC(=O)CSCC(=O)OCc2ccccn2)c1,–,·,–,–,99,–
CC(=O)Nc1ccc(S(=O)(=O)NCc2ccc(C(=O)NCCN(C)Cc3ccccc3)cc2)cc1,·,·,–,·,·,–
Cc1cccc(C)c1NC(=O)NCCCN1CCN(c2ccccc2)CC1,–,–,–,–,82,–
Nc1ncn(C(=S)Nc2ccccc2)n1,·,·,–,·,·,–
CCc1ccc(C2CC(=O)N3CN(c4ccccc4)CSC3=C2C#N)cc1 (configuration not stated),–,86,–,–,·,–
CNC(=O)c1csc(-c2ccc(C)cc2)n1,–,–,–,–,98.7,–
SMILES,APOBEC3G inh,PHOSPHO1 block,aDG glyco act,A3A deaminase,ALR inh,rCAG RNA binder
COC(=O)[C@H](C(C)C)N(CCCc1cn(Cc2ccc(C)cc2)nn1)S(=O)(=O)c1ccc(F)cc1Br,·,·,·,·,·,–
CC(C)N1CCc2c(sc(N)c2C#N)C1,–,–,–,–,–,–
Oc1ccccc1/C=N/Nc1nn[nH]n1,–,–,–,–,–,–
CC1=C2NC(N)=[N+](Cc3ccccc3)CC2n2c(=O)n(-c3ccccc3)c(=O)n2C1 (configuration not stated),·,·,·,·,·,–
CC(Oc1ccc(Cl)cc1)C(=O)N(C)CC(=O)Nc1ccc(N2CCOCC2)cc1 (configuration not stated),–,–,–,–,93,–
O=C(CCS(=O)(=O)c1ccc(Br)cc1)N1CCN(c2ccccc2)CC1,–,–,–,–,99,–
COc1ccc(C(=O)NC2CCCc3c2cnn3-c2cccc(C)c2C)o1 (configuration not stated),–,64,–,–,–,–
